Assay results reported in PubChem BioAssay (NCI).
This is part of a sample that, as a whole, favours compounds with a hit. Of some 83,000 tested, about 20% had one in any assay.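 Results are percent growth after 48 hours of single-concentration exposure. 100 means growth as in untreated cells, lower positive values show inhibition; negative values down to -100 show cell death.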 Calls of active or inactive are those of the source. Rule for the calls: active = growth percent below 10; inactive = the rest.

The compounds below were run on COLO 205 colon (assay: NCI-60 one-dose screen, 48 h (100 = growth as untreated, 0 = no growth, -100 = all killed)). Settings: 10 µM unless noted.

Row | SMILES | growth
1 | CCN(CC)CCOc1ccc(C(=C(c2ccccc2)C2CCCC2)c2ccc(OCCN(CC)CC)cc2)cc1 | -83.9% (active)
2 | COC(=O)c1cccc(NC2=C(Cl)C(=O)c3nc(C)ccc3C2=O)c1 | 116% (inactive)
3 | COc1cc(/C=N\NC(=O)c2ccc3nc(-c4ccc(Br)cc4)[nH]c3c2)cc(OC)c1OC | 32.5% (inactive)
4 | NC1=NC2(CCCC2)N(c2ccc(S(=O)(=O)Nc3nccs3)cc2)C(N)=N1 | 113% (inactive)
5 | N#C/C(=N\Nc1ccc(F)cc1)C(=O)Nc1cc(-c2ccccc2)nn1-c1ccccc1 | -7.35% (active)
6 | Cc1ccc(S(=O)(=O)c2nc(-c3ccc(F)cc3)oc2S(C)(=O)=O)cc1 | 95.1% (inactive)
7 | CC(O)c1cccc(/C(N)=N/C(N)=N/c2nc3ccccc3s2)c1 (centres undefined) | 109% (inactive)
8 | CCOc1cccc(/C(N)=N/C(N)=N/c2nc3ccccc3s2)c1 | 113% (inactive)
9 | O=C(CCl)Nc1ccc(NC(=O)c2cc(Cl)ccc2O)c(Cl)c1 | 95.2% (inactive)
10 | Clc1ccc(CSc2nnc(-c3ccc(Cl)cc3)n2-c2ccccc2)cc1 | 122% (inactive)
11 | CC(C)(C)OC(=O)NCc1ccc(CNc2c([N+](=O)[O-])cnc3ccccc23)cc1 | 80.1% (inactive)
12 | NS(=O)(=O)c1ccc(Nc2nc(N/N=C/c3ccc4c(c3)OCO4)nc(Nc3ccccc3)n2)cc1 | 49.7% (inactive)
13 | Cc1cc(=O)oc2cc(OCCCOc3ccc(/C=C/C(=O)Nc4ccc(Br)cc4)cc3)ccc12 | 97.7% (inactive)
14 | CNC(=O)c1cc(N2CCc3cc(NC(=O)Nc4ccc(N5CCOCC5)c(C(F)(F)F)c4)ccc32)ccn1 | 26.7% (inactive)
